Our source for the inhibition values is PubChem BioAssay AID1850 (Southern Research Specialized Biocontainment Screening …, 2009).

Hit rate of the full screen: of about 310,000 compounds, about 1,000 (0.32%) were called active. These entries were drawn from the full list. Potency and affinity values are given separately. Values without a mark were called inactive. How the calls were made is not given here.

The test is described as follows: Inhibition of PhoP regulon, Salmonella typhi GFP reporter cells, confirmation, 4 h (AID 1850).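 Further: 0% = induced wells with vehicle and 100% = uninduced wells.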 As to conditions: Salmonella Typhi PhoP-promoter GFP reporter, fluorescence, at 50 µM, active compounds read high.
With `Cc1ccc(S(=O)(=O)NNC(=O)c2cnn(-c3ccccc3)c2C(F)(F)F)cc1`, the inhibition is -1.38%.
In the case of `CC(C)(C)C(=O)Nc1ccccc1-c1nc2ccccc2[nH]c1=O`, the inhibition is -6.56%.
The same measure for `O=C(COc1ccccc1[N+](=O)[O-])Nc1ccc(N2CCN(C(=O)c3cccs3)CC2)cc1`: 7.91%.
On to `Cc1cc(C(=O)N/N=C/c2ccc(Br)o2)n[nH]1`, for which the inhibition was -0.33%.
Under `O=C1C2C3C=CC(C3)C2C(=O)N1CCCCCCN1C(=O)C2C3C=CC(C3)C2C1=O` (stereo not given) stands 7.17%.
For `O=C1C=CC(=O)N1Cc1ccccc1`, the inhibition was 18.2%.
The same measure for `COc1ccc2nc(-c3ccccc3)nc(C3CCCCC3)c2c1`: -28.1%; for `COc1ccc(Cl)cc1NC(=O)CN(C)C(=O)c1cc2c(s1)CCC(C)C2` (stereo not given): -5.36%; for `Cc1c(CN(C)C)c2c(n1C)C(=O)c1ccc(Br)cc1-2`: -10.7%.
Under `Cc1c(CN(C)C)c2c(n1Cc1ccccc1)C(=O)c1ccccc1-2` stands 5.65%; under `O=C(c1nc2ccccn2c1CNCCn1ccc2ccccc21)N1CCOCC1`, -10.1%; under `COc1ccccc1-c1ccc2nnc(SCC(=O)N3CCCC3)n2n1`, 3.68%.
Under `CCn1nc(-c2ccccc2)nc2c(=O)n(C)c(=O)nc1-2` stands 14.7%; under `Cc1ccc(-n2c3nc(=O)n(C)c(=O)c-3cc3ccccc32)cc1`, 8.69%.
Take `Cc1ccccc1-n1c2nc(=O)n(C)c(=O)c-2cc2ccccc21`: the inhibition was -5.45%.
The same measure for `Cn1nc(-c2ccccn2)nc2c(=O)n(C)c(=O)nc1-2`: 13.1%; for `Nc1nonc1-n1nnc(C(=O)N/N=C/c2ccc(F)cc2)c1-c1ccc2c(c1)OCO2`: 3.99%.
Under `CC(C)c1ccc(NC(=O)C2CCN(S(C)(=O)=O)CC2)cc1` stands 9.77%; under `O=C(CN1CCN(c2ccccn2)CC1)NC1CCCC1`, -2.6%.
Regarding `CC[C@H]1OC(=O)[C@H](C)[C@@H](O[C@H]2C[C@@](C)(OC)[C@@H](O)[C@H](C)O2)[C@H](C)[C@@H](O[C@@H]2O[C@H](C)C[C@H](N(C)C)[C@H]2O)[C@](C)(O)C[C@@H](C)C(=NOCOCCOC)[C@H](C)[C@@H](O)[C@]1(C)O`, the inhibition was -1.81%.
For `CCC1OC(=O)C(C)C(OC2C[C@@](C)(OC)C(O)C(C)O2)C(C)C(O[C@@H]2OC(C)CC(N(C)C)C2O)[C@](C)(O)CC(C)C(=NOCOCCOC)C(C)C(O)[C@]1(C)O` (stereo not given in full), the inhibition is 2.39%.
The same measure for `CCOC(=O)CCC(=O)O[C@H]1[C@H](O[C@@H]2[C@@H](C)[C@H](O[C@H]3C[C@@](C)(OC)[C@@H](O)[C@H](C)O3)[C@@H](C)C(=O)O[C@H](CC)[C@@](C)(O)[C@H](O)[C@@H](C)C(=O)[C@H](C)C[C@@]2(C)O)O[C@H](C)C[C@@H]1N(C)C`: 12.7%; for `COc1ccccc1C(C(=O)NCc1ccc(F)cc1)N(C(=O)c1csnn1)C1CC1` (stereo not given): -0.44%; for `CCN(CC)S(=O)(=O)c1ccc(OC)c(NC(=O)c2ccc(-n3cncn3)c([N+](=O)[O-])c2)c1`: 1.29%.
The same measure for `O=C(Cn1c(=O)oc2ccccc21)NCCc1ccccc1`: -10.1%.
On to `Cc1cc(C)cc(NC(=O)CSc2nccn2Cc2ccco2)c1`, for which the inhibition is -0.51%.
For the compound `COc1cc(CNCCO)cc(Cl)c1OCc1ccccc1Cl`, the inhibition is -3.95%.
The same measure for `COc1cc(CNCCO)cc(Br)c1OCc1ccccc1Cl`: 9.5%; for `COc1cc(CNCCc2ccccc2)ccc1OCc1ccc(Cl)nc1`: 26.7%; for `COc1cc(CNC2CCCC2)cc(Cl)c1OCc1ccccc1F`: 11.7%.
In the case of `OCCNCc1ccc(OCc2ccc(Cl)cc2Cl)cc1`, the inhibition is 6.74%.
On to `COc1cc(CNC2CCCC2)cc(Cl)c1OCc1ccc(F)cc1`, for which the inhibition was 7.58%.
Regarding `OCCCCNCc1ccc(OCc2ccccc2Cl)cc1`, the inhibition was 26.2%.
Consider `COc1ccccc1CCNCc1ccc(OC)c(OCc2ccccc2)c1`, for which the inhibition is -4.13%.
The same measure for `CC1(C)CC(=O)C2=C(C1)OC(N)=C(C#N)C21C(=O)N2CCCc3cccc1c32` (stereo not given): -2.22%.
The same measure for `CN(C(=O)COC(=O)c1ccc2[nH]c3c(c2c1)CCCC3)C1CCS(=O)(=O)C1` (stereo not given): -8.01%.
`Cc1ccc(OCCCCN2CCC(C)CC2)cc1`: the inhibition was 15.9%.
The same measure for `CCOc1cc(CNCCc2ccc(S(N)(=O)=O)cc2)cc(Cl)c1OCc1ccccc1`: 13%.
The same measure for `COc1cc(CNC(C)(C)CO)cc(Br)c1OCc1ccc(Cl)cc1Cl`: 0.08%.
The same measure for `COc1cc(CNCc2ccccc2)cc(Cl)c1OC`: 4%; for `CCOc1cc(CNCCO)cc(Br)c1OCc1ccc(Cl)cc1Cl`: 8.42%; for `CC(C)c1ccc(Nc2c([N+](=O)[O-])c(=O)n(C)c3ccccc23)cc1`: 2.08%.
On to `Cc1ccc2nsnc2c1S(=O)(=O)NCc1ccncc1`, for which the inhibition is -2.24%.
The same measure for `Cc1onc(-c2ccccc2)c1-c1nnc(-c2ccccc2C(F)(F)F)o1`: 0.63%; for `C=CCN(c1nc(C)cc(OC)n1)S(=O)(=O)c1ccc(C)cc1`: 0.2%.
Under `CC(C)(C)c1nnc(NC(=O)c2cccs2)s1` stands 10.7%.
The same measure for `CN1CCN(c2ccc(C(F)(F)F)cc2N)CC1`: 2.28%; for `Cc1nc2cc(C(F)(F)F)ccc2n1C`: 1.93%.
Turning to `O=C(Nc1ccccc1C(=O)Nc1ccccn1)c1cc(F)c(F)cc1Cl`, the inhibition was -1.17%.
Under `Cc1ccc[n+](-c2nc3ccccc3nc2[N-]S(=O)(=O)c2ccccc2)c1` stands -11.4%; under `O=C(/C=C/c1ccc2c(c1)OCO2)c1cccnc1`, 0.98%; under `O=C(Cn1nc(C(F)(F)F)c2c1CCC2)Nc1ccccc1C(F)(F)F`, -9.91%.
Under `O=C(C[n+]1cc(-c2ccc(Cl)cc2)n2c1CCCCC2)c1ccccc1` stands 1.54%; under `CC1CCC(C(C)C)C(OC(=O)C[n+]2cc(-c3ccc(Cl)cc3)n3c2CCCCC3)C1` (stereo not given), 10.8%.
Under `Cn1c(NC(=O)C[n+]2cc(-c3ccc(Cl)cc3)n3c2CCC3)cc(=O)n(C)c1=O` stands 11.1%; under `COc1ccc(-c2c[n+](CC(=O)OC3CC(C)CCC3C(C)C)c3n2CCC3)cc1` (stereo not given), 1.91%; under `CCc1ccc(Nc2nnc(SCc3cc(=O)n4ccsc4n3)s2)cc1`, -7.77%.
Consider `CCCCNCCCOc1cccc(Cl)c1`, for which the inhibition is 2.53%.
Under `CCCCNCCCOc1cc(Cl)ccc1Cl` stands 6.78%.
The same measure for `O=C(NCCO)c1cccc(Cl)c1`: -3.96%.
`O=C1CCC([N+](=O)[O-])C(c2cc3c(cc2Cl)OCO3)N1` (stereo not given): the inhibition is 3.32%.
Under `COC(=O)c1cc(C(=O)c2ccc(Cl)cc2)n2c(=O)/c(=C\N(C)C)sc12` stands 4.66%; under `O/N=C/c1ccc(OCc2ccccc2F)c(Cl)c1`, -2.37%.
Under `O/N=C/c1ccc(OCc2ccccc2)c(Br)c1` stands 17.4%; under `Cc1cc(C)cc(NC(=O)CSc2nc3ccccc3nc2N2CCCC2)c1`, 11.5%.
The same measure for `OCCNc1c2c(nc3ccccc13)CCCC2`: -3.18%.
Regarding `CN(C)CCCNc1nc(-c2ccccc2)nc2ccccc12`, the inhibition was -2.17%.
Under `CN(C)CCCNc1c2c(nc3ccccc13)CCC2` stands 5.26%.
Under `Fc1cccc(NCCc2c[nH]c3ccccc23)n1` stands 3.37%.
Under `CNCCc1c[nH]c2ccccc12` stands 10.1%; under `OCCNc1c2ccccc2nc2ccccc12`, 11.8%; under `N#CCCN(C(=O)COC(=O)c1ccc(CNS(=O)(=O)c2ccc(F)c(Cl)c2)cc1)c1ccc(F)cc1`, -2.96%.
With `Cc1ccc(CNC(=O)C2CCCN(c3nn4c(=O)cc(C)nc4s3)C2)cc1` (stereo not given), the inhibition was -0.07%.
Under `CCC1=C2CC[C@H]3C(=O)N(C)C(=O)[C@H]3[C@H]2[C@@]2(Cc3ccccc3)C(=NCC(=O)OC)OC(=O)N2C1=O` stands -11.3%; under `CC(Sc1nnc(-c2ccccc2Br)o1)C(=O)N1CCOCC1` (stereo not given), 0.36%.
Under `O=C(NCC1CCCO1)c1cccc(NC(=O)c2ccc(Br)cc2)c1` (stereo not given) stands -6.91%; under `CC(C)c1ccc(NC(=O)CSc2nc3ccsc3c(=O)n2Cc2ccc(C(=O)O)cc2)cc1`, -12%.
In the case of `COC(=O)CC1=C(C(=O)OC)C(c2ccc3c(c2Cl)OCO3)C(C#N)=C(N)O1` (stereo not given), the inhibition is -2.85%.
Under `CCC(=C(c1ccc(OC)cc1)c1ccc(OC)cc1)c1cn(CC(O)CN(CCO)CCO)c2ccccc12` (stereo not given) stands 1.98%.
As for `COc1ccccc1-n1c(SCC(=O)Nc2ccc(F)cc2)nc2c(c1=O)SCC2`, the inhibition was 4.39%.
The same measure for `C=CCn1c2ccccc2n2nc(C)c(=O)nc12`: 5.77%.
On to `COc1ccc(NC(=O)Cc2ccccc2)cc1`, for which the inhibition is -3.71%.
Under `COc1ccc(/C=C/C(=O)NCCCc2ccccc2)cc1` stands 2.3%; under `CCNC(=S)N1CCNC(=O)C1CC(=O)OC` (stereo not given), -0.49%.
On to `CCCSC(=S)NC1CCS(=O)(=O)C1` (stereo not given), for which the inhibition was 14.2%.
Under `C=CCSC(=S)NC1CCS(=O)(=O)C1` (stereo not given) stands 4.24%; under `COCCSc1nnc(NC(=O)C2CCCO2)s1` (stereo not given), -16.4%; under `CN1CCN(C(c2ccc(C(F)(F)F)cc2)c2cc(Cl)c3cccnc3c2O)CC1` (stereo not given), 2.9%.
The same measure for `CCN1CCN(C(c2ccc(C(F)(F)F)cc2)c2ccc3cccnc3c2O)CC1` (stereo not given): -8.31%; for `Oc1c(C(c2ccccn2)N2CCCCC2)cc(Cl)c2cccnc12` (stereo not given): 20.3%.
Under `CN1CCN(C(c2ccccn2)c2cc(Cl)c3cccnc3c2O)CC1` (stereo not given) stands -16.9%.
As to `CN1CCN(C(c2cccnc2)c2ccc3cccnc3c2O)CC1` (stereo not given), the inhibition was 4.05%.
Under `Oc1c(C(c2ccccn2)N2CCC(Cc3ccccc3)CC2)cc(Cl)c2cccnc12` (stereo not given) stands -1.4%; under `CC(=O)NC(c1ccc(C)cc1)c1cc(Cl)c2cccnc2c1O` (stereo not given), -5%; under `Oc1c(C(c2ccc(Cl)cc2)N2CCCC2)cc(Cl)c2cccnc12` (stereo not given), -16.5%.
